This is an account of results in PubChem BioAssay (NCATS).

Assay [1] deals with ATP-dependent 6-phosphofructokinase (Trypanosoma brucei brucei) (UniProt O15648). In words: qHTS Assay to Find Inhibitors of T. brucei phosphofructokinase: hit validation (AID 492961).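 Further: luminescence reports ADP formed as PFK phosphorylates fructose-6-phosphate with ATP; series mostly up to about 51 µM; on the % scale 0 is the no-effect control and ±100 the full control effect.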 An outline of the steps: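 ADP-Glo luminescence read-out of ADP formed by 1.25 nM PFK from 0.1 mM ATP and 0.5 mM F6P (TEA pH 8.0, 45 min, RT). Compounds titrated; activity normalized to no-enzyme and full-enzyme controls.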
ATP-dependent 6-phosphofructokinase (Trypanosoma brucei brucei), sequence (O15648 whole entry, looked up): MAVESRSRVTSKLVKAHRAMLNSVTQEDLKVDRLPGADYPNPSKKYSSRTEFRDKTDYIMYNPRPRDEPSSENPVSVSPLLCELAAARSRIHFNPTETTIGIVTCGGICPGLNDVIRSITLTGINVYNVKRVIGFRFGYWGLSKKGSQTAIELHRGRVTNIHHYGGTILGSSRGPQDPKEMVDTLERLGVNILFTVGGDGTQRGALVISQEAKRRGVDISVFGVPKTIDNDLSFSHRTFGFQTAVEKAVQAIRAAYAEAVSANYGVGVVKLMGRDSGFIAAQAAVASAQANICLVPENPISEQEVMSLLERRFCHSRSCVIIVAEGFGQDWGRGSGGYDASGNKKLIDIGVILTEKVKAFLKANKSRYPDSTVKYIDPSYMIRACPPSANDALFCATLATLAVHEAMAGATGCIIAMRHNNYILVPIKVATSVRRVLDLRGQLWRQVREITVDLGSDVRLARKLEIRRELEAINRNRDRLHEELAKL

Assay [2] is described as follows: Validation screen for small molecules that induce genotoxicity in human embryonic kidney (HEK293T) cells expressing luciferase-tagged ELG1 (AID 493106). Further: 0% is about no effect. An outline of the steps:
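Cells were dispensed at 2,000 per well, then 23 nL compound or DMSO was pinned in. After 16 hr at 37 °C and 5% CO2, ONE-Glo reagent was added. Luciferase activity was measured following 30 min at room temperature.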

In assay [3] the target is Thyrotropin-releasing hormone receptor (Homo sapiens) (UniProt P34981). In words: qHTS for Small Molecule Agonists and Allosteric Enhancers of Human TRH Receptor: Validation Screen for Agonists (AID 493127;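 active means calcium activation more than 3 SD above the typical response in the agonist read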;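 further: intracellular calcium rise by fluo-8 fluorescence before TRH EC20 addition; 0% is about no effect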). As to conditions: TRH receptor agonist cell assay; at 2 µM; stronger effect = higher value. In short, it runs like this: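 Compounds are added by online pintool to dye-loaded TRHR cells while fluorescence is recorded every second. A rise in calcium signal during the agonist read marks activation; a later 10 nM TRH addition (EC20) serves the separate enhancer mode.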
In general terms: In qHTS, concentration-response curves come from the screen itself.

Assay [4] can be described thus: Nrf2 qHTS screen for inhibitors: Validation (AID 493153; active means well fitted inhibition curve with a large enough effect in the main read-out, with a control signal flat, not every such curve was filed as active). As to conditions: Potency: luciferase luminescence; viability change: measured here: cytotoxicity max response. In short, it runs like this:
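A549 ARE_Fluc, 5% FBS OPTI-MEM; cpd titration, 18-24 h, 37°C/5% CO2. Read 1: CellTiter-Fluor (Ex 405/Em 525), cytotox. Read 2: luciferase lum, Nrf2 activity.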

Assay [5] addresses Galactokinase (Homo sapiens) (UniProt P51570). In words: qHTS Validation Assay for Inhibitors of Human Galactokinase (GALK) (AID 493189). Further: 0% is about no effect. In short, it runs like this:
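GALK (5 nM) with 35 uM ATP and 100 uM galactose in HEPES pH 8.0 with MgCl2, NaCl, DTT and BSA. Reaction ran 1 h at room temperature. Residual ATP read by Kinase-Glo Plus luminescence.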

The nature of assay [6]: Validation screen for small molecules that induce DNA re-replication in SW480 colon adenocarcinoma cells (AID 504364). Further: 0% is about no effect. An outline of the steps:
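Image-based qHTS: compounds were incubated with SW480 cells for 48 hr, nuclei stained with Hoechst, and per-nucleus fluorescence intensity scanned to flag cells with excess DNA content.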

The target in assay [7] is Peptidyl-prolyl cis-trans isomerase NIMA-interacting 1 (Homo sapiens) (UniProt Q13526). Briefly: qHTS Validation Assay to Find Inhibitors of Pin1 (AID 504536; active means well fitted inhibition curve with a large enough effect in the polarisation, with a control signal flat, not every such curve was filed as active; the % refers to the polarisation;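 further: 0% = full Pin1 enzyme wells and -100% = no-enzyme wells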). An outline of the steps:
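Fluorescence polarization competition: compounds (titration) displace HiFluor-488-labeled Pin1-1b peptide from Pin1 (0.3 uM final) in pH 7.5 HEPES buffer with DTT, 10 min at room temperature; %Activity normalized to no-enzyme wells, curves fitted.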

Assay [8] addresses Phosphoglycerate kinase, glycosomal (Trypanosoma brucei brucei) (UniProt P07378). In words: qHTS Validation Assay to Find Inhibitors of Phosphoglycerate Kinase (AID 504547).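 Further: control wells lack PGK and mark full inhibition.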 An outline of the steps: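 Luminescence end-point (Kinase-Glo Plus, 10 min) after a 60 min room-temperature coupled reaction. GAPDH at 100nM final supplies 1,3-BPG to PGK. Buffer: 100mM TEA pH 7.6, 5mM MgCl2, 0.01% Tween-20. Wells lacking PGK served as controls.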

Assay [9] deals with phosphoglycerate mutase (Leishmania major) (UniProt Q4Q090). Briefly: qHTS Validation Assay to Find Inhibitors of Phosphoglycerate Mutase (AID 504548). Further: series mostly up to about 58 µM; on the % scale 0 is the no-effect control and ±100 the full control effect. An outline of the steps:
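Lm PGAM 1.25nM final; 100 mM TEA pH 7.6, 5 mM MgCl2, 0.01% Tween-20; 45 min RT; Kinase-GloPlus, 10 min; end-point luminescence. Enzyme-free wells as negative controls.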

A short description of assay [10]: qHTS for Inhibitors of Cell Surface uPA Generation: Validation Assay (AID 493164).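 Further: RAW 264.7 macrophage cells exposed to compound for 18 h; 0% is about no effect.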 An outline of the steps:
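ATP-Lite luminescence read-out: ATP remains high when uPA activity-dependent LF translocation into the cytoplasm is blocked. RAW 264.7 cells, 18 h compound exposure at 37 C; 7-point titration, 2.45 nM to 38.3 uM final.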

Assay [11] in a line: qHTS for Inhibitors of ATXN expression: Validation of Cytotoxic Assay (AID 588349). Further: on the % scale 0 is the no-effect control and ±100 the full control effect. An outline of the steps:
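Titrated compounds are added to cultured HEK293 cells, which are then held at 37 degrees C for 72 hr; loss of intracellular ATP, measured with CellTiter Glo, indicates toxicity.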

The nature of assay [12]: qHTS for Inhibitors of ATXN expression: Validation (AID 588378). Further: series mostly up to about 57 µM; on the % scale 0 is the no-effect control and ±100 the full control effect; nearly all actives have a fitted effect of over 75% in size. An outline of the steps:
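HEK293 cells carrying ATXN2-firefly luciferase reporter, treated with compound 24 h at 37 °C. Viability read first by CellTiter-Fluor (405/525 nm), then reporter expression by Bright-Glo luminescence; controls were a known ATXN2 expression inhibitor and a luciferase inhibitor.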

The target of assay [13] is ATPase family AAA domain-containing protein 5 (Homo sapiens) (UniProt Q96QE3). Briefly: Validation screen for small molecules that inhibit ELG1-dependent DNA repair in human embryonic kidney (HEK293T) cells expressing luciferase-tagged ELG1 (AID 493107). Further: nearly all actives have a fitted effect of over 70% in size. Further: potency means the concentration at half of the fitted maximal effect. An outline of the steps:
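Cells are dispensed in 1536-well format, then 5-fluorouridine and compound are pinned in. After a 16 hr incubation at 37 °C and 5% CO2, ONE-Glo is added and luciferase measured on a CCD imager.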

Assay [14] has as its target Ubiquitin carboxyl-terminal hydrolase 1 (Homo sapiens) (UniProt O94782). Briefly: Inhibitors of USP1/UAF1: Pilot qHTS (AID 504865).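 Further: rhodamine fluorescence freed from ubiquitin-rhodamine substrate followed over time; top concentration of the series differs between compounds; on the % scale 0 is the no-effect control and ±100 the full control effect; nearly all actives have a fitted effect of over 35% in size.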 In short, it runs like this: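 USP1/UAF1 complex at 1 nM preincubated 15 min at room temperature with compound, then Ub-Rho substrate added at 150 nM final. Fluorescence (480/540 nm) read kinetically in 50 mM HEPES pH 7.8, 0.5 mM EDTA, 1 mM TCEP, 0.1 mg/ml BSA, 0.01% Tween-20.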

The target in assay [15] is DNA dC->dU-editing enzyme APOBEC-3G (Homo sapiens) (UniProt Q9HC16). In words: qHTS for inhibitors of Vif-A3G interactions: Validation (AID 588379). Further: 0% is about no effect. In short, it runs like this: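 Yellow fluorescence (Ex 488, Em 500-530) of Vif-coexpressing HeLa A3G-eYFP cells, scanned by Acumen cytometer, reports blocked A3G degradation. Cells plated at 700/well overnight at 37 deg C before compound addition, then a further overnight compound incubation at 37 deg C.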
DNA dC->dU-editing enzyme APOBEC-3G (Homo sapiens), sequence (Q9HC16 whole entry, looked up): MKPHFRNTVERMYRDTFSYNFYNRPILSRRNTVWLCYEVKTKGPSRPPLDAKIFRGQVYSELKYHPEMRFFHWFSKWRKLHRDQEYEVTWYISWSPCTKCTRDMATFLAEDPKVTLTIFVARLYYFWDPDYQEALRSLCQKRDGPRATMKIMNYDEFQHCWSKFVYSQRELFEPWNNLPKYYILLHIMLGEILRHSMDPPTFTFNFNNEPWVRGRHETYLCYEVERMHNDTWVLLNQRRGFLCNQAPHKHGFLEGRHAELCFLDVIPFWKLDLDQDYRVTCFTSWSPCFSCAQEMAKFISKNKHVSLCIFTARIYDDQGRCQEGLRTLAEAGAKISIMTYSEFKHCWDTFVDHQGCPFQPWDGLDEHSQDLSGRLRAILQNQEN

Inconclusive results are not listed. Active and inactive are the calls of the source. Unless noted, the call rests on the fitted dose curve; in most records, active means well fitted curve in the direction sought with a large enough effect; inconclusive means small, poorly fitted or top-dose-only effect, or another doubt; inactive means no such curve, though single readings can be large; an effect the other way counts as inactive or inconclusive.

Ubiquitin carboxyl-terminal hydrolase 1 (Homo sapiens), sequence (O94782 whole entry, looked up): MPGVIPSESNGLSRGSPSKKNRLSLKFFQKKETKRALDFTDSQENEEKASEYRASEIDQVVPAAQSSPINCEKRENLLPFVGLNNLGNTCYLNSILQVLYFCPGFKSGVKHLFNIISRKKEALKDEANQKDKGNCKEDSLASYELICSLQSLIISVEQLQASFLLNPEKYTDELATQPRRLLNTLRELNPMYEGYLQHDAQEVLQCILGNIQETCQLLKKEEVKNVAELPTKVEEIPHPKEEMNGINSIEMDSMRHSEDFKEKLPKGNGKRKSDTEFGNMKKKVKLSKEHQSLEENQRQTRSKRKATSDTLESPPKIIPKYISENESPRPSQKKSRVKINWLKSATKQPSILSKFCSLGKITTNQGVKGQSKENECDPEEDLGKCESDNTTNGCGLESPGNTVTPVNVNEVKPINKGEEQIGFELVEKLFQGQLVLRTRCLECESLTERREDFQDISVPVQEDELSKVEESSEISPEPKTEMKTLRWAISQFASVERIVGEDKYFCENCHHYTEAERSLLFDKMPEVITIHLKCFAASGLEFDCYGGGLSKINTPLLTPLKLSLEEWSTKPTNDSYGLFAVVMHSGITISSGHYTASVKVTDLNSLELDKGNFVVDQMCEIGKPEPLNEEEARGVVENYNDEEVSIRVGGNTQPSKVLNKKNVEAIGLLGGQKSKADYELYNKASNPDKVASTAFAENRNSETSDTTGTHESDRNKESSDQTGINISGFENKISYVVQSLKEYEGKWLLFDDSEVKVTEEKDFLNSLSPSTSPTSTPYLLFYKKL
ATPase family AAA domain-containing protein 5 (Homo sapiens), sequence (Q96QE3 whole entry, looked up, the tested form may be a part): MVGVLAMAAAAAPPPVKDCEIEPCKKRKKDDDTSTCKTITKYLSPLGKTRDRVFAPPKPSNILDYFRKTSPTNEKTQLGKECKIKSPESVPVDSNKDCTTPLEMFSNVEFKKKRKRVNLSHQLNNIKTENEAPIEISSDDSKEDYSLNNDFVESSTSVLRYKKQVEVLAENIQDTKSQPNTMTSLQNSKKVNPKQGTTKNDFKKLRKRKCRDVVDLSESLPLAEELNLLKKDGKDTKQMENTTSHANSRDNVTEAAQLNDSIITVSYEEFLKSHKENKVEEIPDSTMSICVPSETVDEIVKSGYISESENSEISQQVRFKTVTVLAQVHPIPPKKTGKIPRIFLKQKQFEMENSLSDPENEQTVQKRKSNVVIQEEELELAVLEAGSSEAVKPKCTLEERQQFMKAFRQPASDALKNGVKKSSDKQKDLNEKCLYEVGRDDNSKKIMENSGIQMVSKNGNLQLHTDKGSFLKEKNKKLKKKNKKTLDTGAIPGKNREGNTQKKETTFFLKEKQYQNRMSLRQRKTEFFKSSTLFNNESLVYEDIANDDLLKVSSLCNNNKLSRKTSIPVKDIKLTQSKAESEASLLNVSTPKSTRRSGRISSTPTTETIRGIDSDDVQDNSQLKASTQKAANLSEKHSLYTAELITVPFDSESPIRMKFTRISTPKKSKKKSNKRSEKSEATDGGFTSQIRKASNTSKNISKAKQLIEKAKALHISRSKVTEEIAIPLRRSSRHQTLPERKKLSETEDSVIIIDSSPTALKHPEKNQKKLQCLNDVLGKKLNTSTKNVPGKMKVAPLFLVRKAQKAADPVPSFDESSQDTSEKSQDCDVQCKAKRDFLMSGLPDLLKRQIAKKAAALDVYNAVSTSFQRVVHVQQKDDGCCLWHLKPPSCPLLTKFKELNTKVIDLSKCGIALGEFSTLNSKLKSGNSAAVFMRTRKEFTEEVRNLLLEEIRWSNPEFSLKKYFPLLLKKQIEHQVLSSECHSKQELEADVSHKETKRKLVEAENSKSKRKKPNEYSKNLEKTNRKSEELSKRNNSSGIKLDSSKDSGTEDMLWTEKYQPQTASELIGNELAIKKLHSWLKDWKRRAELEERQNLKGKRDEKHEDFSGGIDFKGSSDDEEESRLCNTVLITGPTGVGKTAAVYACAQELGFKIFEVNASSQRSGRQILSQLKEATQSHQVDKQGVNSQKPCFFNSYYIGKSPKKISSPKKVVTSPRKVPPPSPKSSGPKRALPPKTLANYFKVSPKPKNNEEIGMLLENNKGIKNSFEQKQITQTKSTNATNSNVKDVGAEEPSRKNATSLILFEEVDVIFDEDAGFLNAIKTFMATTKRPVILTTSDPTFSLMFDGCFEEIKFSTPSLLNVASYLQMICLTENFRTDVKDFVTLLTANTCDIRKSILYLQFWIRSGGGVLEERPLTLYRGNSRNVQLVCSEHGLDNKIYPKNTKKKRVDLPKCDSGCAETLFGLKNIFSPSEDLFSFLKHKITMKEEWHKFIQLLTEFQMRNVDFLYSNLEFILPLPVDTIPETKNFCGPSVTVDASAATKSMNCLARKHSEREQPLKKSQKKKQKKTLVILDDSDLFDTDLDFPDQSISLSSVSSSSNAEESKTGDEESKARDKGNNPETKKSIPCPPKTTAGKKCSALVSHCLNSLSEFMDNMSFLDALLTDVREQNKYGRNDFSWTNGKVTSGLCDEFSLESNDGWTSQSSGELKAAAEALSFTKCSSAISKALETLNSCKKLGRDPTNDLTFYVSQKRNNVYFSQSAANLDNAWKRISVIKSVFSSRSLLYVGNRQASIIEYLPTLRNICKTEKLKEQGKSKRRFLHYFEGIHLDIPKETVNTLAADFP
phosphoglycerate mutase (Leishmania major), sequence (Q4Q090 1-553): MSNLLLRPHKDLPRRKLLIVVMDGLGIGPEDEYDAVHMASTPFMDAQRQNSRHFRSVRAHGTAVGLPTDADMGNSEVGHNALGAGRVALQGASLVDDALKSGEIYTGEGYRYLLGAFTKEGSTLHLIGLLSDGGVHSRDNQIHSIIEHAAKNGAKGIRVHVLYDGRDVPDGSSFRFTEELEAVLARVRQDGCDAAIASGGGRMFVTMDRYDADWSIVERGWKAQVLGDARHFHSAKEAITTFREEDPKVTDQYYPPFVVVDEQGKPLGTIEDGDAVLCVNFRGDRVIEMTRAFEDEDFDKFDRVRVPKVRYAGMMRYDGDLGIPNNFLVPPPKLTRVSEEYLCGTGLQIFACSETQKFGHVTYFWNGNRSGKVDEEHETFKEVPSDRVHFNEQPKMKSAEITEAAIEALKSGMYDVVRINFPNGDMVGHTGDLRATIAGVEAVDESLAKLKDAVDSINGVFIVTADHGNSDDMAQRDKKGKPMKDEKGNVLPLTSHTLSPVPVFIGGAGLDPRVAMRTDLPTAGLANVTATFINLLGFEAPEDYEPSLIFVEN
Galactokinase (Homo sapiens), sequence (P51570 whole entry, looked up): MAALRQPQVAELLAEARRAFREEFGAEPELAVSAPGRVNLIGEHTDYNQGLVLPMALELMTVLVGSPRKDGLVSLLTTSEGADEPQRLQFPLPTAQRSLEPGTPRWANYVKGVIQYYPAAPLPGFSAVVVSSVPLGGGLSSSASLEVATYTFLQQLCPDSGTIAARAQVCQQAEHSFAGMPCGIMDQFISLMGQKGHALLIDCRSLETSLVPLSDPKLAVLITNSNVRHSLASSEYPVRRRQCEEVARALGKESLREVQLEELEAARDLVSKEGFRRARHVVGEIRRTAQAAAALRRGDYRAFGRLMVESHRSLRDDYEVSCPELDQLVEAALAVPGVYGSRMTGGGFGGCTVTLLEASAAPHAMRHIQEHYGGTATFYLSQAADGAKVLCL
Peptidyl-prolyl cis-trans isomerase NIMA-interacting 1 (Homo sapiens), sequence (Q13526 whole entry, looked up): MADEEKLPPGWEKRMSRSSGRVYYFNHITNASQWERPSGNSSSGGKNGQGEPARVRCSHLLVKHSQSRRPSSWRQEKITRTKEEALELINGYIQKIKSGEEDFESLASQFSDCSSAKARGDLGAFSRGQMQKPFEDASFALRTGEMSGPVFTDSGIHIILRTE
Phosphoglycerate kinase, glycosomal (Trypanosoma brucei brucei), sequence (P07378 whole entry, looked up): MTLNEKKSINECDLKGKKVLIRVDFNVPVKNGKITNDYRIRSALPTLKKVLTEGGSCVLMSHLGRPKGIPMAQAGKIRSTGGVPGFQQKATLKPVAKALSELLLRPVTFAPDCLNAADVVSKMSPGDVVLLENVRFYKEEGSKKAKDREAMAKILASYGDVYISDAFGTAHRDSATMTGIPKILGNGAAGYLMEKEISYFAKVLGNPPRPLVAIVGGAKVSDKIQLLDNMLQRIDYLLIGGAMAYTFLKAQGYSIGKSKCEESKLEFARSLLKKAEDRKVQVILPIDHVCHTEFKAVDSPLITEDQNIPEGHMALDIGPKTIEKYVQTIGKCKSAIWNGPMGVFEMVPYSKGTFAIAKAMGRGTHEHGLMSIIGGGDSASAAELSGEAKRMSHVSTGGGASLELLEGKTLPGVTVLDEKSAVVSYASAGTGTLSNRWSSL

With `CCOC(=O)C1=C(C)NC(C)=C(C(=O)OC)C1c1cccc(Cl)c1Cl` (centres undefined), the compound was called inactive in assay [1], in [5], in assay [6], in assay [7], in assay [8] and in assay [9]. Moreover, the Potency result in assay [2] and in [4] was “inactive” each time. Also, the activation in assay [3] is 1.12% (inactive). In addition, the viability change in [4] is -3.98%.
With `CC(C)(C)c1ccc(C(=O)CCCN2CCC(OC(c3ccccc3)c3ccccc3)CC2)cc1`, the compound was called inactive in assay [1], in [10], in assay [7], in [8] and in [9]. In addition, the Potency entry in [2], in assay [4], in assay [11] and in assay [12] was “inactive” in each case. The viability change in [4] was -5.59%.
`CCN(CC)CCCN(c1ccccc1)C1Cc2ccccc2C1`: the outcome in assay [1], in assay [10], in assay [7], in assay [8] and in assay [9] was inactive. In addition, the Potency entry in assay [2], in assay [13], in assay [4] and in [14] was “inactive” each time. Besides, in assay [4], the viability change was -6.42%.
For `CN(C)C(=O)Oc1ccc[n+](C)c1`, the compound was classed as inactive in [1], in [10], in assay [5], in [6], in assay [7] and in [8]. Moreover, the result in assay [9] was inactive. The Potency entry in assay [2], in assay [4], in assay [14], in assay [11] and in assay [12] was “inactive” throughout. Also, the viability change in assay [4] was -10.4%.
In the case of `CN(C)CCCN1c2ccccc2Sc2ccccc21`, the call in assay [1], in [10], in [5], in assay [7], in assay [8] and in assay [9] was inactive. Further, the Potency entry in [2], in [4] and in assay [14] was “inactive” throughout. In addition, the activation in assay [3] is 8% (inactive). Further, in [4], the viability change turned out to be 1.11%.
Take `CSc1ccc(C(=O)c2[nH]c(=O)[nH]c2C)cc1`: the outcome in assay [1], in [10], in [5], in assay [6], in assay [7] and in [8] was inactive. The compound was called inactive in assay [9]. Moreover, the Potency result in assay [2], in assay [4], in assay [14] and in assay [11] was “inactive” throughout. In addition, the viability change in assay [4] was found to be 0%.
`CC(C(=O)O)c1ccc(CC2CCCC2=O)cc1` (centres undefined): the outcome in [1], in assay [5], in assay [6], in assay [7] and in [9] was inactive. The Potency entry in assay [2], in assay [13], in [4], in [14], in [11] and in [12] was “inactive” throughout. Moreover, the viability change in assay [4] is -13.4%.
Turning to `CC(C)NNC(=O)c1ccncc1`, the outcome in assay [1], in assay [10], in assay [5], in assay [6], in assay [7] and in assay [8] was inactive. Also, the compound was called inactive in [9]. Moreover, the Potency entry in assay [2], in [4], in assay [14], in assay [11] and in assay [12] was “inactive” throughout. Besides, in [4], the viability change came out at 1.54%.
Turning to `COc1cc2c(cc1OC)-c1cc(=Nc3c(C)cc(C)cc3C)n(C)c(=O)n1CC2`, the result in assay [1], in assay [10], in assay [5], in [6], in [8] and in assay [9] was inactive. The Potency entry in assay [2], in assay [11] and in assay [12] was “inactive” throughout. Moreover, the Potency in assay [13] is 13 µM (active).
`COc1ccc([C@@H]2Sc3ccccc3N(CCN(C)C)C(=O)[C@@H]2OC(C)=O)cc1`: the result in [1], in assay [10], in assay [5], in [6], in [7] and in assay [8] was inactive. The outcome in [9] and in assay [15] was inactive. The Potency entry in assay [2], in [13], in assay [14], in [11] and in assay [12] was “inactive” each time.
